Assay outcomes (PubChem)
Rows were chosen to be rich in hits. Some 19% of all compounds tested hit in one or more screens of this group.
uPA generation – qHTS for Inhibitors of Cell Surface uPA Generation. 330,000 tested, 0.31% active. cell surface uPA generation assay, qHTS. Potency, µM (highest dose often 38.3 µM), without a hit: top-dose activity change, negative = inhibition, usual class: inhibitors; active = well fitted inhibition curve with a large enough effect; inconclusive = small, poorly fitted or top-dose-only effect; inactive = no such curve, though single readings can be large or run the other way; tested in mouse RAW 264.7 cells; also: potency is read from the fitted curve at half-maximal effect; nearly all actives have a fitted effect of over 55% in size
DT40 TDP1 no CPT – qHTS for Inhibitors of human tyrosyl-DNA phosphodiesterase 1 (TDP1): qHTS in cells in absence of CPT; DT40 Tdp1-/- hTDP1 cells, no CPT, ATP luminescence, 48 h; Potency, µM (highest dose often 46.2 µM), for inactives: at the top dose activity change, negative = growth inhibition, usual class: inhibitors; 420,000 tested, 15% active; AID 686978, 2013; also: potency is read from the fitted curve at half-maximal effect; nearly all actives have a fitted effect of over 55% in size
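Chicken DT40 Tdp1-/- cells complemented with human TDP1, screened without camptothecin (DMSO vehicle only), 400 cells/well. Compounds pin-transferred, cells incubated at 37 °C for at least 48 hr. Growth read as ATP-dependent luminescence (CellTiter-Glo, 30 min at RT).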
DT40 TDP1 CPT – qHTS for Inhibitors of human tyrosyl-DNA phosphodiesterase 1 (TDP1): qHTS in cells in presence of CPT; chicken DT40 Tdp1-/-;hTDP1 cells + 20 nM CPT, ATP luminescence, 48 h; Potency, µM (titrated, usually from 46.2 µM), inactives show at the top dose activity change, negative = growth inhibition, actives largely listed as inhibitors; 420,000 tested, 12% active; AID 686979, 2013; also: potency is read from the fitted curve at half-maximal effect; nearly all actives have a fitted effect of over 55% in size
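Chicken DT40 Tdp1-/- cells stably complemented with human TDP1 were seeded at 400 cells/well in medium containing 20 nM camptothecin, exposed to pin-transferred compounds, and grown at 37 °C for at least 48 hr. Viability was read as ATP luminescence.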
HT1080-NT tox – qHTS for induction of synthetic lethality in tumor cells producing 2HG: qHTS for the HT-1080-NT fibrosarcoma cell line; HT-1080-NT fibrosarcoma viability, CellTiter-Glo ATP luminescence, 48 h; Potency, µM (top dose mostly 46.1 µM), for inactives: at the highest dose activity, negative = less viability, most hits filed as cytotoxic; 360,000 tested, 1.6% active; AID 686970, 2013;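 also: NT is the 2HG producing partner of a matched IDH1 knockdown line; potency is read from the fitted curve at half-maximal effect; 0% = DMSO-treated cells and -100% = media-only wells without cells; nearly all actives have a fitted effect of over 55% in size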
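Read-out is CellTiter-Glo luminescence after 10 minutes at room temperature, following 48 hours' compound treatment of HT-1080-NT cells (750 cells/well, RPMI, 5% FBS, 37 degrees C).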
HT1080 IDH1KD tx – qHTS for induction of synthetic lethality in tumor cells producing 2HG: qHTS for the HT-1080-IDH1KD cell line; HT-1080 IDH1 knockdown viability, ATP luminescence, 48 h; Potency, µM (highest dose often 46.1 µM), without a hit: at the top dose activity, negative = toxicity, usual class: cytotoxic; 360,000 tested, 2% active;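 also: potency is read from the fitted curve at half-maximal effect; 0% = DMSO wells and -100% = cell-free medium wells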
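Cytotoxicity counter-line: IDH1KD HT-1080, 48 h, CellTiter-Glo. Curves classed by r2, magnitude and activity.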
IL1B secr inh – qHTS for Inhibitors of Inflammasome Signaling: IL-1-beta AlphaLISA Primary Screen. THP-1 LPS/ATP IL-1B secretion, AlphaLISA, 16 h; active compounds read low. activity change, % at 57.5 µM. 360,000 tested, 4.7% active. AID 743279, 2014; in the data active = activity change below about -50%; inconclusive = mostly about -30% to -49%
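Secreted IL-1B measured by AlphaLISA bead assay after 16 h compound exposure of THP-1 cells; compounds (final up to 57.5 uM) added 1 h before LPS (250 ng/mL) and ATP (1.25 mM) stimulation; lower signal means less secretion.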
The depositor's hits bear a star; [ ] = another dose, or the depositor's remark. Unless noted, calls follow the shape of the dose curve; as a rule, active = well fitted curve in the direction sought with a large enough effect; inconclusive = small, poorly fitted or top-dose-only effect, or another doubt; inactive = no such curve, though single readings can be large; an effect the other way counts as inactive or inconclusive. Unless noted, % is scaled to controls: 0 for no effect and ±100 for the full control effect.

Screening COc1cc(OC)c(OC)cc1/C=N/N(C)c1ccccc1 returned uPA generation 4%, DT40 TDP1 no CPT -25%, DT40 TDP1 CPT -21%, HT1080-NT tox -19%, HT1080 IDH1KD tx -20% and IL1B secr inh -62*.
O=C(Nc1ccc(-c2cn3c(n2)SCC3)cc1)c1ccc2ccccc2n1 was read as uPA generation -7%, DT40 TDP1 no CPT inconclusive, DT40 TDP1 CPT 16µM*, HT1080-NT tox -9%, HT1080 IDH1KD tx -11% and IL1B secr inh -18.
Cc1ccc(-c2c(C(=O)NCc3ccccc3)oc(=O)c3ccccc23)cc1 was read as uPA generation 1%, DT40 TDP1 no CPT inconclusive, DT40 TDP1 CPT inconclusive, HT1080-NT tox 2%, HT1080 IDH1KD tx 2% and IL1B secr inh -19.
Screening O=C(Nc1cccc(-c2ccc(F)cc2)c1)C1CCCN(C(=O)c2cscn2)C1 (centres undefined) returned uPA generation -4%, DT40 TDP1 no CPT inconclusive, DT40 TDP1 CPT 13µM*, HT1080-NT tox -4%, HT1080 IDH1KD tx 3% and IL1B secr inh 18.
For CCOc1c(Cl)cnn(-c2ccc(C)cc2)c1=O the results were uPA generation 0%, DT40 TDP1 no CPT inconclusive, DT40 TDP1 CPT -23%, HT1080-NT tox 19%, HT1080 IDH1KD tx 19% and IL1B secr inh 6.
`COc1ccc(NC(=O)CNc2ccc(C#N)cc2)cc1` gave uPA generation 4%, DT40 TDP1 no CPT -1%, DT40 TDP1 CPT 0%, HT1080-NT tox 19%, HT1080 IDH1KD tx 10% and IL1B secr inh -7.
For COc1ccccc1C(=O)Nc1c(C(=O)c2ccccc2)oc2ccccc12 the results were DT40 TDP1 no CPT inconclusive and DT40 TDP1 CPT 18µM*.
For O=C(c1ccc2c(c1)N(Cc1ccccc1)C(=O)c1ccccc1S2(=O)=O)N1CCN(Cc2ccccc2)CC1 the results were DT40 TDP1 no CPT 7.3µM* and DT40 TDP1 CPT 10µM*.
For CSc1ccccc1-c1nnc(NC(=O)Cc2ccccc2)o1 the results were uPA generation -7%, DT40 TDP1 no CPT -30%, DT40 TDP1 CPT inconclusive, HT1080-NT tox -27%, HT1080 IDH1KD tx -23% and IL1B secr inh -19.
Screening O=C(CCNS(=O)(=O)c1ccccc1F)N1CCN(Cc2ccccc2)CC1 returned uPA generation -2%, DT40 TDP1 no CPT -2%, DT40 TDP1 CPT 1%, HT1080-NT tox 6%, HT1080 IDH1KD tx 9% and IL1B secr inh 0.
COc1cccc(CNC(=O)[C@@H](C)N2C(=O)N3CCc4c([nH]c5ccc(OC)cc45)C3(C)C2=O)c1 (some centres undefined) was read as uPA generation -3%, DT40 TDP1 no CPT 16µM*, DT40 TDP1 CPT 15µM*, HT1080-NT tox -3%, HT1080 IDH1KD tx 0% and IL1B secr inh 8.
For c1cc2c(cc1C1=NNC(=NC3CC3)SC1)OCCO2 the results were uPA generation inconclusive, DT40 TDP1 no CPT 16µM*, DT40 TDP1 CPT 21µM*, HT1080-NT tox 16µM*, HT1080 IDH1KD tx 12µM* and IL1B secr inh -22.
`COc1cc(CN2CCc3ccc(NC(=O)CCc4ccccc4OC)cc3C2)ccc1O` gave uPA generation -8%, DT40 TDP1 no CPT inconclusive, DT40 TDP1 CPT inconclusive, HT1080-NT tox inconclusive, HT1080 IDH1KD tx -27% and IL1B secr inh 0.
CCc1c(C)sc2nc3c(C(=O)N4CCOCC4)cc(C(=O)c4cc(F)ccc4O)cn3c(=O)c12 was read as uPA generation -6%, DT40 TDP1 no CPT 16µM*, DT40 TDP1 CPT 23µM*, HT1080-NT tox -22%, HT1080 IDH1KD tx inconclusive and IL1B secr inh -76*.
For CC(=O)OC1CCC23CC1(C)CCC2C(C)(C)CC3OC(C)=O (centres undefined) the results were DT40 TDP1 no CPT -27% and DT40 TDP1 CPT -7%.
Cc1ccc(CNC(=O)CN(C)C2=NS(=O)(=O)c3ccccc32)cc1 was read as uPA generation -13%, DT40 TDP1 no CPT 9.2µM*, DT40 TDP1 CPT 13µM*, HT1080-NT tox -3%, HT1080 IDH1KD tx -6% and IL1B secr inh 41.
Screening Cc1csc(NC(=O)CSc2nsc(SCC(=O)Nc3nc(C)cs3)c2C#N)n1 returned DT40 TDP1 no CPT 13µM*, DT40 TDP1 CPT 16µM*, HT1080-NT tox -26%, HT1080 IDH1KD tx inconclusive and IL1B secr inh -9.
Screening CCN1CCN(c2cc(C)c3cc(NC(=O)/C=C/c4cccc(Cl)c4)ccc3n2)CC1 returned DT40 TDP1 no CPT -7% and DT40 TDP1 CPT 5.2µM*.
For Cc1cc(-c2ccc(C)c(S(=O)(=O)NCCN3CCC(C)CC3)c2)on1 the results were uPA generation -4%, DT40 TDP1 no CPT -21%, DT40 TDP1 CPT inconclusive, HT1080-NT tox -20%, HT1080 IDH1KD tx -1% and IL1B secr inh 0.
`CCN(c1ccccc1)S(=O)(=O)c1ccc(C(=O)Nc2cc(C)ccn2)cc1` gave uPA generation 2%, DT40 TDP1 no CPT 18µM*, DT40 TDP1 CPT 16µM*, HT1080-NT tox 11%, HT1080 IDH1KD tx 8% and IL1B secr inh -10.
`COc1ccc(NC(=O)N2CCN(S(=O)(=O)c3ccc4c(ccn4C)c3)CC2)cc1OC` gave DT40 TDP1 no CPT -3% and DT40 TDP1 CPT -17%.
COC(=O)N1C(=O)[C@@](c2ccccc2)(C2CCCCC2)N1C(=O)OC was read as uPA generation 8.9µM*, DT40 TDP1 no CPT 18µM*, DT40 TDP1 CPT inconclusive, HT1080-NT tox inconclusive, HT1080 IDH1KD tx -22% and IL1B secr inh -103*.
For O=C(NC(=S)Nc1cccc(Cl)c1)c1cncc(Br)c1 the results were uPA generation -4%, DT40 TDP1 no CPT inconclusive, DT40 TDP1 CPT inconclusive, HT1080-NT tox inconclusive, HT1080 IDH1KD tx inconclusive and IL1B secr inh 20.
Screening O=C(CN1CCN(Cc2ccccc2Cl)CC1)N/N=C/c1cccs1 returned uPA generation -1%, DT40 TDP1 no CPT -13%, DT40 TDP1 CPT 16%, HT1080-NT tox -4%, HT1080 IDH1KD tx -7% and IL1B secr inh 0.
